Experimental findings from the supplement of paper PMC10105736 are described below.

Unmarked numbers belong to inactive results.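 The calls were made as follows: active = MAPPIT score above the 99th percentile of random reference set scores in the same batch; inactive = at or below it.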

Common to all, as to assay: MAPPIT interaction score (arbitrary units); higher = stronger binary interaction signal, active = hit call of the paper
One assay concerns the target msd5. Particulars: MAPPIT configuration: N-N; pair source set: Curagen_low_conf.
The next assay addresses nos. Conditions: MAPPIT configuration: N-N; pair source set: Curagen_high_conf.
For the next assay, the target named is nSyb. Particulars: MAPPIT configuration: N-N; pair source set: DPIM.
The target of another assay is mod(mdg4). Conditions: pair source set: Lit-BM-16.
The target of the next assay is su(Hw). Particulars: MAPPIT configuration: N-C; pair source set: Lit-BM-16.
In the next assay the target is msl-2. Conditions: pair source set: Lit-BM-16.
A further assay has as its target mwh. Conditions: MAPPIT configuration: N-N; pair source set: Curagen_high_conf.
The next assay concerns the target ninaD. Conditions: MAPPIT configuration: N-C; pair source set: screen_4.
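Also: HEK293T cells with Epo stimulation, STAT-responsive firefly luciferase reporter, fold induction versus unstimulated cells divided by the larger fold induction of two negative controls lacking either bait or prey.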

B1: lobo (protein)
chain: MPKVLFQKYKKVVSNIDPSRYSAKFKEIDEQRRSQGSESDFADEMEGEFEAEMEEMGSSEFSLSEGEPSLNIGKIDLSFPETVEEFENSPQCYPPSYYTLSPKERLLLLYAENFRKQLVLSYPKRRAMVLALPNECKVQKFVCTTIRPTAFIYTQLISSVEEIAKFVADFIQYEPLQDPINLPNRLISPETLLRKRKGNSYEMATLLVSMLIGAGHPALVVSGVAREETILNDQLAVPYPYPIVEVEVEEVKPKVEKPGQKYKLRGLPDLKSHLEEDMAEVHRQKEAEEKRIQDEIIRKQMEDLELLAVDRYHYRRSHAWVVIINNAPWSVKPKTTYTDVNGDVVEAPPTAIFIEPSTGFICETGCKQYILVDSIWNEYNYYVCKQKHQRVSELRWDLRDTKDWEHMLPGEPPEMRIYKMASDENVADEERDISEEKHLDCIGSWVERLHIGLADFEQRFPSSEKKIQYKGAIHERFSPYSQRDGKVMQLTIFNNDECTIPKVRYEYYENRSDLMRHVKYTYATDQFEEIFNKGRNDSLKSIEYFSDPSQQRKVHFFSASRIDSLELMVVEPGSLILHYKDRSDKCWYKEFEFTPAGNVLKKVTEKFLKASANDVCSNDIATRTFLFQQNKIVLKFHYTFGALTATVVEFTKPPRPDYGKELIYDEKLTKIYKANPLDPTRTNLELYRLLCEQLQYEDHLRKNFEKIFEDINNVFDLRKSEKAEPKLKFSIFDPLRNGAARAIRMRQFEEEEELKKEIASKPADFLAPYLVPYKHQEELTPEQSQNAYNACLNDLKSRFVSLLNNLQRHYEDLTSESKSLNRFLNKFENQFNNYDYKRLVQQSKDLELNKRMVQQRLTLTHEESQKKYEVVKNSLLKDPRLNFKKDDLARRASETSK
For B1, the MAPPIT interaction score with msd5 was 2.32.

B2: 128up (protein)
chain: MSTILEKISAIESEMARTQKNKATSAHLGLLKAKLAKLRRELISPKGGGGGTGEAGFEVAKTGDARVGFVGFPSVGKSTLLSNLAGVYSEVAAYEFTTLTTVPGCIKYKGAKIQLLDLPGIIEGAKDGKGRGRQVIAVARTCNLIFMVLDCLKPLGHKKLLEHELEGFGIRLNKKPPNIYYKRKDKGGINLNSMVPQSELDTDLVKTILSEYKIHNADITLRYDATSDDLIDVIEGNRIYIPCIYLLNKIDQISIEELDVIYKIPHCVPISAHHHWNFDDLLELMWEYLRLQRIYTKPKGQLPDYNSPVVLHNERTSIEDFCNKLHRSIAKEFKYALVWGSSVKHQPQKVGIEHVLNDEDVVQIVKKV
For the molecule B2, in the assay with nos, the MAPPIT interaction score was 0.2.

B3: eIF3c (protein)
chain: MSRFFANGSESESESSEEEIQATNFNKASAFQFSDDEEEVKRVVRSTKEKRYENLTSIIKTIRNHKKIKDIPNTLSSFEDLTRAYQKALPVISKEENGITPRFYIRCLAELEDFINEVWEDREGRKNLSKNNSKSLGTLRQKVRKYIKDFEDDLSRFREAPDQESEAEDEVVALESDGGDAGDDSDAGVKPTEAVPKAVKSAPAKAAPADDDDSDDSIDWDSDSESETESSDDENQYQNMRERFLKRTTEKEEKDDDKRKDKRKEQKTKIRKRAEDDEDGEWETVVKGHVVEKPKMFEKDAEIDVPLVLAKLLEIMSARGKKRTDRRLQIDLLFELRDISDQHNLGTAVSVKIHFNIISAIYDYNQKISEPMKLEHWALLLEVMQSMMKLLLANADIIMSESVAEEHEEYATSPFYVRGCPLAAVERLDDEFVKLLKECDPHSNDYVSRLKDEVNVVKTIELVLQYFERSGTNNERCRIYLRKIEHLYYKFDPEVLKKKRGELPATTSTSVDVMDKLCKFIYAKDDTDRIRTRAILAHIYHHAMHDNWFQARDLVLMSHLQDNIDAADPATRILYNRMMANLGLCAFRQGNVKDAHHCLVDLMVTGKPKELLAQGLLPQRQHERSAEQEKIEKQRQMPFHMHINLELLECVYLVSAMLLEIPYIAAHEFDARRRMISKTFYQQLRSSERQSLVGPPESMREHVVAAAKAMRCGNWQACANFIVNKKMNTKVWDLFYESDRVREMLTKFIKEESLRTYLFTYSNVYTSISIPSLAQMYELPVPKVHSIISKMIINEELMASLDDPSETVGMHRSEPSRLQALAMQFVDKVTNLVDVNEKVFDMKQGNFFQRGNMGNRGDRGYNRNQNNQGGNWLGQRRDRNNRNRNQRGHHKNNQDRQQQQQQQVQTIDEE
With B3, the MAPPIT interaction score in the assay with nSyb is 0.214.

B4: Cp190 (protein)
chain: MGEVKSVKVDNWGVFFLQKLQNFFNKTDYCDLTLQFRDNSQLKVHRLVLSACTDYFNVLEQTCEIVDDALIMPNEFQADVVVPIVNFMYTGTLEFELKMYGKLLRTAKEMNMTVLLKLLEAHRRTMENVNRQQRPPSPKGIRRRTVGQPSSGLPQQRVLGPSPQSRNVATPIAQRANTQRGSTGNTMSRTSGGSNRSPYGDSSNVKQEPTSPFEQLRKGYNNNKRPAQTSLLSPPSKKPSLEEVKEFAEQQRMRKQIAAEYGDNDPEYDGGMLYDDVHAGDDDDDDMPPQPSTSKQQSPQGTQTQLEHGSTTIILKQDSPSQTPTIIVKDSSNAKLNHTKIIAEVLRQYPHIVKGHKNIKLKIMPNTPAAPTEKSAPATVKPPANQSSATTSPHKKLHVSFKADKSTPLITAQQKAASSQQKSGTSQTTGNQGTGANPPANTAAAQKRRIDSKTMHALIAQGAENTTGPWLCLRCGVNGRPISIPSYRGFRRHLINTHKETIDPALCEHCGWRSVNNRELHFHMYMEHQTKSLLYTFAECALCNQSYRTKGELEAHINEVHTDDNKQQCIYCNKVFEQELQLYRHMKSYHKEQALEDGIIDETDEEFLGSQDEEEEAEGDEEQEPEQTGKVRILSDISLPATSAITVQQAQQEQLQEEDVEQVQQEVKFVGADGNEVELTDEQRKEILSQLNQQQAGATAGGVVMVLSEPEAEHVKQETDEKSLAGTEEEYDDSQIYSELGAADSVESAKKNIADESKESIDNLEWAENLIAESEEQSNKEPKSDKPRDDISEKLKELTGDWTEDENDDDVDDKPATAELASELANKDPEPTVHEEEDDIDLALQSLHKGPEEATEEKASEESVTSADDAVDAVPNINSQPEKMDVDSEAADEKASKAEVQIKKEAELENDQEEFIKEDSPIPHSDSVAELREAVTASEGEDDVHLEADNIRKELLDELIAEAEKPDQEKDIVQSEENATTEALDRSVTDEDDLVPPTQVSTEQMEIDEPAAEKAAENNEDTRTADEKEAVEDKPNQTQDVTTAEKPTLESAKAGDEATSGEAASVDKVKSLISEWGDDDEDEDENGVSAAAKEEL
As to B4, the MAPPIT interaction score in the assay with mod(mdg4) (MAPPIT configuration: N-C) was 2.63; with mod(mdg4) (MAPPIT configuration: N-N) it was -0.119; in the assay with su(Hw), -0.381.

B5: JIL-1 (protein)
chain: MSRLQKQNYEILSGTSTSRLKNHQHPRESESLAYEEPDQMVRNHLNGQLVANGNGKTRKNSNSETMTNGKKSKLNTEGSGSGSGKTLNYNNNNNNNNSISATNGQYTNSSSKTTSASARDYTYRETISPPTPPSPPTTNVADIVCISDAESEDGRDPEREYYDQDMEEDEPNGIEIDESSSSLSKAKSNNAAAAAAAAAAAAAAAASKASSSTTPSYAMPTSNSTPLDLDNEAHQRDLEAVTDLKYYVKLYSDEAVSLNDFKIIRVLGTGAYGRVFLVRKLTRHDAGKLYAMKVLNKITVVQKRKTAEHTKTERVVLEAIQRNPFLVSLHYAFQSSSKLYLVLDFANGGELFTHLYHSENFEESRVRVYIAEVVLALEQLHQLGIIYRDIKLENILLDGEGHIVLSDFGLSKILTAENEYRAHSFCGTLEYMAPEIIRTGPPGHDSAVDWWSVGVLTFELLTGASPFATSDGQVQQSEISRRIQKEQPMIPSSFSANARDFVLKMLEKNPKRRLGGNHRDASEIKEHPFFNGINWQELRTKRRKAPYKPTLTAEDDVQNFSNEFTDQVPEDPECDAPPSRIRLFRGYTYVAPEHLEQMRRDNHCEIQYFNTGLQNIPCRPDDLELGTRTSNGAYGTCHFVVDSSTDLVFLAKIIPLSKFRPSEVDALISCALDTTNHKNIVSYHGTFREKCETWIVMEYLSGPELTASIRMDEDSCREIFLQLVMAVRHIHSKHFIHGDLKPENIMFENREDRTVKLIDFGSACYNNRFKSWKDKPRYTLDYAPPEMLADANLVTYSPAVDIYGLGATLYTMLVGHRPYRQNEDDVDHSAAAHHELRKRMRRGTFNQRSMRWESASPAFRHLVSWCLQRDPADRPTLSDILDSEWLQYGSNDPDVDIILPQQMVVDLSEDTMEQPTGGMFDDQQQLEFMHDKSAEDEGITLVSEPMDTTVATHESRRNAAAFSSVVAPTTDDEIVHERFDPAFEVQADFYGFDENAPPLPLPEEYYSELPLPEEDRQYIPPPPALIPVEPETTFRRPRTRQQRRTESQLVQPVSVATYEDSKASLRVLMQQLPPPGDNVVARIPKRTHRVVRTLPPTFGTTKREENFYGFSKTAISWRKTRASWRHFCLLINGVQQVLKVRFKKARRVYCLPHIKEEKLDHAYEKPLTFPRPKAQLKRTKREPKVPRPPTRVQPERARAMRQLYQFQ
Consider B5, for which the MAPPIT interaction score is 0.534 in the assay with msl-2 (MAPPIT configuration: N-C) and 0.0488 with msl-2 (MAPPIT configuration: N-N).

B6: vilya (protein)
chain: MAKSQAGQTVEPEASKLWIHCNSCCALFCDKKHTFFLLACHHVFCERCVKVSAGRTPSDAPIFECSTCRRSVRGRQLTNSMPNHFKQLFHPEPFTIGNDFVETFQRGNHRHFDKYKERKELEMDKLFKDIEVAKSVCQKRFLEAQMLRVERKKLMQRSRYIKAEVANRKAEMHRMAQAYRSRSLTSQSSSSAQRSARGRPRGRGTATQSSSRRRSTESAKRQQITSFIHPPNNSFDL
As for B6, in the assay with mwh, the MAPPIT interaction score is 0.602.

B7: Snap25 (protein)
chain: MPADPSEEVAPQVPKTELEELQINAQGVADESLESTRRMLALCEESKEAGIRTLVALDDQGEQLDRIEEGMDQINADMREAEKNLSGMEKCCGICVLPCNKSQSFKEDDGTWKGNDDGKVVNNQPQRVMDDRNGMMAQAGYIGRITNDAREDEMEENMGQVNTMIGNLRNMALDMGSELENQNRQIDRINRKGESNEARIAVANQRAHQLLK
In the case of B7, in the assay with nSyb, the MAPPIT interaction score was 0.399.

B8: mRpL13 (protein)
chain: MSIAKRVQQWATFARTWHIYDCTWQNPFESAKLVKTHLLGLQKPIYHPMNDCGDHVVLINTREIALPGDEWVKRVYFHHTGYPGGASWTLAWQLHEKDPTMVMKKAVYNSMRGNLQRRHTMQRLHLFADDQVPEEILQNVTNQIRTPRSIPQRLDHIDKETLENFPNIMDYPKDYILR
As for B8, the MAPPIT interaction score with nSyb was -0.207.

B9: CG5382 (protein)
chain: MGLCKCPKRLVTNQFCFEHRVNVCEHCMVQSHPKCIVQSYLQWLRDSDYISNCTLCGTTLEQGDCVRLVCYHVFHWDCLNARQAALPANTAPRGHQCPACSVEIFPNANLVSPVADALKSFLSQVNWGRNGLGLALLSEEQSSSLKAIKPKVASQAAVSNMTKVHHIHSGGERERTKPNGHDAVSPHSVLLMDAFNPPSAGDYASSRRPLLPRQSPIGGTDRDDNKYQRRTPAELFSRWTRRFYAPSSRPPWRRTWFLVTAGILAFVLFVYLMAWLGRGGSDAVDEGWNNPNPQPNHYE
In the case of B9, in the assay with ninaD, the MAPPIT interaction score is 0.641.
